The text below walks through data of PubChem BioAssay (NCATS).

SMILES strings stand for the structures. Records with an inconclusive call do not appear. Values without a mark were called inactive. The source made the active and inactive calls. The call rests on the fitted dose curve; in most records, active means well fitted cell-killing curve with a large enough effect; inconclusive means small, poorly fitted or top-dose-only effect; inactive means no such curve, though single readings can be large or run the other way.
On the % scale 0 is the no-effect control and ±100 the full control effect; potency means the concentration at half of the fitted maximal effect.

The nature of the assay: qHTS of pediatric cancer cell lines to identify multiple opportunities for drug repurposing: Confirmatory screen for DAOY cells (AID 1347114). Further: nearly all actives have a fitted effect of over 65% in size. The note with it: DAOY medulloblastoma cells viability, cytotoxicity qHTS; series mostly up to 45.9 µM; activity change, negative = cytotoxic: at the top concentration. In short, it runs like this:
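Viability measured as metabolically active cells via CellTiter-Glo luminescence following 48 hours of compound exposure, 11-point dilutions in confirmatory testing. 500-1,000 cells/well plated 5 hours before dosing; controls were DMSO and 2.3 µM bortezomib.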
In general terms: Quantitative high-throughput screening tests each substance at several concentrations.
As for `COc1cc2cc(c1Cl)N(C)C(=O)C[C@H](OC(=O)C(C)C)[C@]1(C)O[C@H]1[C@H](C)[C@@H]1C[C@@](O)(NC(=O)O1)[C@H](OC)C=CC=C(C)C2`, the Potency was 3.7 nM (active).
In the case of `CC(C)(C)C(O)C(Oc1ccc(Cl)cc1)n1cncn1` (stereo not given), the “activity change, negative = cytotoxic” value was 7.87% [at 97.2 µM].
As to `CC[C@@]1(O)C(=O)OCc2c1cc1n(c2=O)Cc2cc3ccccc3nc2-1`, the Potency is 4650 nM (active).
For `O=[N+]([O-])c1c(Cl)c(Cl)cc(Cl)c1Cl`, the “activity change, negative = cytotoxic” value was 7.09% [at 97.2 µM].
For the compound `C[C@@H]1O[C@@H](O[C@@H]2C=C3CC[C@@H]4[C@@H](CC[C@]5(C)[C@H](c6ccc(=O)oc6)CC[C@@]45O)[C@@]3(C)CC2)[C@H](O)[C@H](O)[C@H]1O`, the Potency was 7.4 nM (active).
Same read-out and setting: under `C=CCON=C(C[C@H]1O[C@@H]2O[C@]3(C)CC[C@@H]4[C@H](C)CC[C@@H]([C@H]1C)[C@@]24OO3)[C@H]1O[C@@H]2O[C@]3(C)CC[C@H]4[C@H](C)CC[C@@H]([C@@H]1C)[C@@]24OO3` stands 1850 nM (active).
Same read-out and setting: under `CC1=C(O)C(=O)C=C2C1=CC=C1[C@@]2(C)CC[C@@]2(C)[C@@H]3C[C@](C)(C(=O)O)CC[C@]3(C)CC[C@]12C` stands 1650 nM (active); under `CC(C)(O)C=CC(=O)[C@](C)(O)[C@H]1[C@H](O)C[C@]2(C)[C@@H]3CC=C4[C@@H](C=C(O)C(=O)C4(C)C)[C@]3(C)C(=O)C[C@@]12C`, 165 nM (active).
Regarding `O=c1[nH]c2ccc(Cl)cc2c(N[C@@H]2CN3CCC2CC3)c1-c1nc2ccccc2[nH]1`, the Potency is 9270 nM (active).
Same read-out and setting: under `CC(C)[C@]12O[C@@H]1[C@@H]1O[C@]13[C@]1(O[C@H]1C[C@@H]1C4=C(CC[C@@]13C)C(=O)OC4)[C@H]2O` stands 208 nM (active).
